Values joined by “and” are separate entries in the source; they are usually repeats but may differ in a detail not shown here. Identical values can stand only once. About 5,700 (36%) of roughly 16,000 compounds were called active. Another 24% or so got no clear call; they are omitted. Some of the results follow. Unmarked numbers belong to inactive results. Calls follow the shape of the dose curve; as a rule, active = well fitted curve in the direction sought with a large enough effect; inconclusive = small, poorly fitted or top-dose-only effect, or effect the other way; inactive = no such curve, though single readings can be large or run the other way.
% is scaled to controls: 0 for no effect and ±100 for the full control effect.

The target of this assay is Cytochrome P450 1A2 (Homo sapiens) (UniProt P05177). Briefly: Cytochrome panel assay with activity outcomes. To be noted: recombinant CYP, pro-luciferin dealkylation, luminescence, p450-cyp1a2; series mostly up to 57.1 µM; activity, negative = inhibition: at the top concentration.
Cytochrome P450 1A2 (Homo sapiens), sequence (P05177 whole entry, looked up): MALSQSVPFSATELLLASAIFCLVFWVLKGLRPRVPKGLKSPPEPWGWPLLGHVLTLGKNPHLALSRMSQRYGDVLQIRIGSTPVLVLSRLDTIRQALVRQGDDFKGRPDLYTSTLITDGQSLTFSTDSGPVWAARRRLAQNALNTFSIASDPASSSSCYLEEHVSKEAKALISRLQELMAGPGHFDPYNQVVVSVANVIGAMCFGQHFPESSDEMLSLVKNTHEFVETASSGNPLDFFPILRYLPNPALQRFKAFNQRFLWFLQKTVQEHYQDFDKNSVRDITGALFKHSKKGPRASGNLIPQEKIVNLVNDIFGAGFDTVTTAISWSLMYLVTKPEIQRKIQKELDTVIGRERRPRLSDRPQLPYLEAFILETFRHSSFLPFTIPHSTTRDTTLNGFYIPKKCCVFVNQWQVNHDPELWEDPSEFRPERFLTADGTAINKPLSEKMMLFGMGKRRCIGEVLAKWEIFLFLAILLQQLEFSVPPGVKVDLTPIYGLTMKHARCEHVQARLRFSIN
As to `N#Cc1c[nH]n2c(=O)c3c(nc12)CCCC3`, the “activity, negative = inhibition” value is -18.5%.

In the case of `COc1ccc(NC(=O)CCNS(=O)(=O)c2ccc3c(c2)CCC(=O)N3)cc1`, the “activity, negative = inhibition” value was 0.443%.

Consider `Cc1ccccc1C(=O)N1CCN(c2ccc([N+](=O)[O-])c(N3CCOCC3)c2)CC1`, for which the “activity, negative = inhibition” value is -5.63%.

With `CCN1C(=O)C2(SC(NC(C)=O)=NN2C(C)=O)c2cc(C)ccc21` (stereo not drawn), the “activity, negative = inhibition” value is -7.91%.

In the case of `C[C@@H](c1ccccc1)N1C(=O)[C@H]2[C@H]3[C@H](O)[C@H](O)C/C(=N/OCc4ccccc4)[C@@H]3CC[C@@H]2C1=O`, the “activity, negative = inhibition” value is -7.71% [at 11.4 µM].

In the case of `O=C1CCC[C@@H](C(C(=O)OCc2ccccc2)C(=O)OCc2ccccc2)C1`, the activity, negative = inhibition is -9.68% [at 11.4 µM].

Consider `CC(NC(=O)c1cccc(F)c1)C(c1cccs1)N1CCN(C)CC1` (stereo not drawn), for which the “activity, negative = inhibition” value is -4.46%.

In the case of `CN1CCCC2(CCN(C(=O)c3cccn3C)CC2)C1`, the “activity, negative = inhibition” value was -19.9%.

On to `c1ccc(C(c2ccccc2)N2CC[C@@]3(CCCNC3)C2)cc1`, for which the “activity, negative = inhibition” value was -27.3%.

On to `CC(=O)Nc1ccc(N2CCCCC2)c(C(=O)Nc2cccc(C)c2)c1`, for which the AC50 was 14.1 µM (active).

With `CCCn1c(-c2cccs2)nc2nc3ccccc3nc21`, the AC50 is 1.78 µM (active).

In the case of `O=C(/C=C/c1ccc2c(c1)OCO2)NCCSCc1cccc(Cl)c1`, the AC50 was 4.47 µM (active).

On to `N[C@@H](CS(=O)O)C(=O)O`, for which the “activity, negative = inhibition” value was -13.2%.

`CC(=O)c1sc(N)c(C(=O)OC(C)C)c1C`: the concentration at half-maximal activity (AC50) is 3.55 µM (active).

In the case of `COc1ccccc1CC(=O)O/N=C(\N)Cc1cccc2ccccc12`, the AC50 was 11.2 µM (active).

In the case of `COc1cccc(-c2ccc3ncnc(Nc4ccccc4)c3c2)c1`, the AC50 is 1 µM (active).

With `O=C(c1ccccc1)c1ccc(OCC(O)CN2CCN(Cc3ccccc3)CC2)cc1` (stereo not drawn), the “activity, negative = inhibition” value was -4.15%.

On to `COCCCNC(=O)C1CC(=O)N(Cc2ccc(OC)cc2)C1` (stereo not drawn), for which the “activity, negative = inhibition” value was -4.01%.

With `CCCCCOc1ccc(OC(=O)c2ccncc2)cc1`, the half-maximal activity concentration (AC50) was 12.6 µM (active).

Regarding `Cc1nc2ccc3nc(NC(=O)c4ccc(S(=O)(=O)N5CCOCC5)cc4)sc3c2s1`, the “activity, negative = inhibition” value was -11.7%.

For `COc1cccc(Cn2c(=O)c(-c3ccc(Cl)cc3)nc3cnc(OC)nc32)c1`, the AC50 is 3.98 µM (active).

For the molecule `O=C(CSc1ccccc1C(=O)O)NCc1ccco1`, the “activity, negative = inhibition” value was 8.39%.

Turning to `Cc1c(CC(C)(C)C(=O)O)n(Cc2ccc(Cl)cc2)c2ccc(F)cc12`, the concentration at half-maximal activity (AC50) was 15.8 µM (active).

On to `Cc1ccc(C(=O)COC(=O)c2ccccc2N2C(=O)C3C4CCC(C4)C3C2=O)cc1C` (stereo not drawn), for which the “activity, negative = inhibition” value is -26.5%.

`COCCNc1cc(-c2ccccc2CN(C)C)ncn1`: the “activity, negative = inhibition” value was -16.8%.

Regarding `COc1ccc2nc3oc(C(=O)NCc4cccs4)cc3cc2c1`, the AC50 is 2 µM (active).

For the molecule `O=C1[C@@H]2[C@H]3[C@H](O)[C@H](O)C/C(=N/OCc4ccccc4)[C@H]3CC[C@H]2C(=O)N1c1ccc(F)cc1F`, the activity, negative = inhibition is -0.404% [at 11.4 µM].

Regarding `Cc1onc(-c2ccccc2Cl)c1C(=O)Nc1nnc(Cc2ccc(Cl)cc2)s1`, the “activity, negative = inhibition” value is -24.7%.

With `CCCCOc1ccc(CNn2c(C)nc3ccccc3c2=O)cc1`, the AC50 was 15.8 µM (active).

Turning to `CCOC(=O)c1ccccc1Oc1c(F)c(F)nc(NCCO)c1F`, the AC50 is 8.91 µM (active).

Turning to `Cc1ccc(C2C3=C(CCCC3=O)Nc3nc(SCC(=O)NCc4ccco4)[nH]c(=O)c32)cc1` (stereo not drawn), the “activity, negative = inhibition” value was -17.4%.

In the case of `CN(Cc1ccco1)c1cc(-c2ccccc2Cl)ncn1`, the AC50 is 2.51 µM (active).

Consider `NC(=O)CNCCC(c1ccccc1)c1ccccc1`, for which the “activity, negative = inhibition” value was -4.69%.

For the molecule `O=S1(=O)C=C(N2CCOCC2)c2ccccc21`, the AC50 was 14.1 µM (active).

Consider `N#Cc1sc2nc(-c3cccs3)cc(-c3ccc(Cl)cc3)c2c1N`, for which the half-maximal activity concentration (AC50) is 1.26 µM (active).

Regarding `Cc1c(NC(=O)CCCOc2ccccc2)cccc1[N+](=O)[O-]`, the concentration at half-maximal activity (AC50) was 12.6 µM (active).

As to `CC(=O)c1cc2c(cc1NC(=O)CCCC(=O)O)OCO2`, the “activity, negative = inhibition” value was -28%.

Consider `CCN1C(=O)/C(=C/C=C2/SCCN2C)SC1=S`, for which the AC50 was 1 µM (active).

Regarding `CC(C)CN1CCCC2(CCN(C(=O)c3cccn3C)CC2)C1`, the “activity, negative = inhibition” value is 12.9%.

For `COc1ccc2c(c1)CCc1c(C(=O)N3CCCCCC3)noc1-2`, the AC50 was 6.31 µM (active).

As to `CCSc1nc2c(c(=O)[nH]1)C(c1ccccn1)C1=C(CC(C)(C)CC1=O)N2` (stereo not drawn), the “activity, negative = inhibition” value is -27.4%.

Turning to `C/C(Cl)=C/CSc1nnc2n(N)c(=O)c3ccccc3n12`, the AC50 was 11.2 µM (active).

For the molecule `O=C(Oc1ccccc1)N1CCC2(CCCN(c3ccc(-c4ccccc4)cc3)C2)CC1`, the “activity, negative = inhibition” value is 10.2%.

As to `CN1CCN(c2ncnc3ccc(-c4ccc(C(=O)N(C)C)cc4)cc23)CC1`, the “activity, negative = inhibition” value was -11.4%.

As for `Cc1ccc(C(C(=O)NC2CCCCC2)N2CCN(C(=O)c3ccco3)CC2)cc1` (stereo not drawn), the “activity, negative = inhibition” value was 16.9%.

Regarding `Clc1ccc(COn2c(-c3ccccc3)nc3ccccc32)cc1`, the AC50 was 1.58 µM (active).

For `Cc1ccc(C)c(NC(=O)C2C3CCCC2C3c2ccccc2)c1` (stereo not drawn), the “activity, negative = inhibition” value was -4.69%.

For the molecule `O=C(Nc1cccc(C(F)(F)F)c1)c1n[nH]c(Cn2cncn2)n1`, the AC50 is 0.126 µM (active).

For `COc1ccc(OC)c(NC(=O)c2c3c(nc4ccccc24)CCC3)c1`, the AC50 is 12.6 µM (active).

As to `O=c1[nH]ncn2cccc12`, the “activity, negative = inhibition” value was -0.646%.

Consider `COCC(=O)N1CCC2(CC1)CCN(C(=O)Nc1ccc(OC)cc1)CC2`, for which the “activity, negative = inhibition” value is 6.19%.

Regarding `c1ccc(CCSc2nccn2-c2ccccc2)cc1`, the AC50 is 1.78 µM (active).

As to `Cc1cnc(CNc2nc(-c3ccc(N(C)C)cc3)nc3ccccc23)cn1`, the AC50 is 3.16 µM (active).

With `C/C(CCN1CCCc2nc(C)c(C)cc21)=N\O[C@@H](C)c1cn([C@H](CO)Cc2ccccc2)nn1`, the activity, negative = inhibition is -5.46% [at 11.4 µM] and -2.73% [at 11.4 µM].

For the molecule `CCCN=Cc1c(CCC)[nH]n(-c2nc3ccccc3s2)c1=O`, the AC50 is 0.562 µM (active).

On to `COc1ccc(NC(=O)N2CCCC3(CCN(C(=O)c4cc(C(F)(F)F)cc(C(F)(F)F)c4)CC3)C2)cc1`, for which the “activity, negative = inhibition” value was -13.1%.

On to `c1ccc(C[n+]2cccc(-c3cc4ccccc4[nH]3)c2)cc1`, for which the AC50 is 1.26 µM (active).

`COc1cccc(Cn2c(=O)cnc3cnc(N(C)C)nc32)c1`: the AC50 was 6.31 µM (active).

In the case of `Cc1cccc(CNc2ccnc(-c3ccc(C(=O)N(C)C)cc3)n2)c1`, the AC50 is 25.1 µM (active).

`O=C(CCCc1ccccc1)N1CCN(c2ccc([N+](=O)[O-])cc2)CC1`: the “activity, negative = inhibition” value is -22.5%.

On to `CC(C)CC(C(=O)NCC1CCCO1)N(C(=O)Cn1nnc(-c2ccc(F)cc2)n1)c1ccccc1F` (stereo not drawn), for which the “activity, negative = inhibition” value is -7.92%.

Turning to `O=S(=O)(O)[C@@H](CO)c1ccccc1` (tested in a mixture with another compound), the activity, negative = inhibition was -1.9% [at 2.29 µM].

With `c1ccc2c(c1)c1ccccc1n2Cn1c2ccccc2c2ccccc21`, the AC50 is 0.251 µM (active).

Source of the values: PubChem BioAssay AID1851 (National Center for Advancing Translational Sciences (NCATS), 2009).
